Screening data: PubChem, several laboratories
An excerpt weighted towards active compounds, which were near 3.8% of everything screened.
Yeast superoxide – reduction of superoxide in aged yeast, primary screen, HTS; S. cerevisiae aged cells, superoxide DHE fluorescence; stronger effect = lower value; superoxide response (% of plate mean), % at 10 µM; hit rate 0.18% among 330,000;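 active = superoxide response under a set limit, about three screen SD below normal, cut at about 65% in these data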;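 also: yeast aged for seven days with compound at 30 °C before DHE staining; 100% = average MFI of all compound-treated wells on the plate with controls excluded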
TIM10 inh – growth inhibitors of isogenic TIM10 control yeast, primary screen, counter-screen for tim10-1 yeast inhibitor project, luminescence, uHTS | S. cerevisiae TIM10 strain growth, BacTiter-Glo luminescence, 24 h | inhibition, % at 10 µM | hit rate 1.4% among 330,000;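 active = inhibition of 40% or more at the single tested concentration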;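 also: wild-type TIM10 isogenic control strain grown at permissive 25 °C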
tim23-1 inh – growth inhibitors of tim23-1 mutant yeast, primary screen, luminescence, uHTS. AID 463212, 2010. S. cerevisiae tim23-1 growth, BacTiter-Glo luminescence, 24 h. inhibition, % at 20 µM. hit rate 1.3% among 330,000;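 active = growth inhibition of the mutant yeast at or above 50%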;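 also: temperature-sensitive mutant grown at 25 °C; plate controls were DMSO-treated mutant yeast for no effect and medium wells lacking yeast for full effect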
tim10-1 inh – growth inhibitors of tim10-1 mutant yeast, primary screen, luminescence, uHTS | S. cerevisiae tim10-1 ts strain growth, BacTiter-Glo, 24 h | inhibition, % at 20 µM | hit rate 2.2% among 330,000;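 active = inhibition of at least 40%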;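 also: mutant grown at 25 °C; 0% = DMSO wells with yeast and 100% = wells holding no yeast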
NLRP3 yeast inh – NALP3 inflammasome inhibitors in reconstituted yeast, primary screen, luminescence, uHTS; AID 2825, 2010; inhibition, % at 10 µM; hit rate 0.39% among 330,000; Yeast reconstituted NLRP3/ASC/caspase-1, beta-gal luminescence, 24 h;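 active = inhibition of 50% or more; inactive = inhibition below 50%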;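 also: plate controls were induced DMSO wells for no effect and uninduced yeast grown without galactose for full effect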
Superoxide pick – superoxide lowering in aged yeast cells, confirmation, cherry picked compounds; AID 434994, 2010; hit rate 1% among 850; shares compounds with Yeast superoxide; S. cerevisiae aging, superoxide DHE fluorescence; stronger effect = lower value; superoxide response (% of plate), % at 10 µM;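 active = superoxide signal below 65% of the plate average of sample wells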;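 also: cells aged with compound for 7 days at 30 degrees C before staining; 100% equals mean DHE fluorescence of all compound wells on the plate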
DHE fluor count – DHE quenching or ROS scavenging interference in aged yeast, artefact control for yeast caloric restriction mimetic project, S. cerevisiae BY4741, flow cytometry. DHE fluorescence; stronger effect = lower value. shares compounds with Yeast superoxide. 850 tested, under 10 active. fluorescence response, % at 10 µM. AID 435000, 2010;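 active = fluorescence response below 15%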;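 also: percent of the mean fluorescence averaged over all compound wells on the plate; lower means stronger quenching of DHE signal or ROS scavenging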
NALP3 yeast conf – NALP3 inhibitors retested in yeast, confirmation, luminescence, single concentration; shares compounds with NLRP3 yeast inh; yeast expressing human NALP3; inhibition, % at 10 µM; hit rate 81% among 1,300; AID 435006, 2010; in the data active = inhibition above about 48%
Casp1 ASC ctr – CASP1-PYCARD signaling inhibition in yeast, confirmatory test, counterassay for NLRP3 inhibitor program, one-dose; shares compounds with NLRP3 yeast inh; yeast expressing Caspase-1-ASC, luminescence counter screen; inhibition, % at 10 µM; hit rate 66% among 1,000; AID 488784, 2010
NALP3 retest – NALP3 inhibitors in yeast, repeat test, confirmation, luminescence, single concentration, retest. shares compounds with NLRP3 yeast inh. inhibition, % at 10 µM. yeast expressing human NALP3, luminescence read-out. AID 488794, 2010. hit rate 53% among 1,000
tim10-1 conf – growth inhibitors of tim10-1 mutant yeast, confirmation, single concentration, luminescence, S. cerevisiae; shares compounds with tim10-1 inh; S. cerevisiae tim10-1 ts strain growth, BacTiter-Glo, 24 h; inhibition, % at 20 µM; hit rate 56% among 7,400;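 active = inhibition of yeast growth at or above a set limit in either of two repeat tests at 20 µM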;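 also: tim10-1 mutant grown at permissive 25 °C to find synthetic lethal compounds; 0% = DMSO yeast wells and 100% = medium wells without yeast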
TIM10 conf – growth inhibitors of wild-type TIM10 yeast, confirmation, counter-screen for tim10-1 synthetic lethality project, single concentration, luminescence, S. cerevisiae; inhibition, % at 10 µM; AID 463215, 2010; shares compounds with TIM10 inh; S. cerevisiae tim10 strain growth, BacTiter-Glo luminescence, 24 h; hit rate 63% among 4,600;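 active = inhibition of yeast growth at or above a set limit in either of two replicates at 10 µM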;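 also: this counterscreen used the strain with wild-type TIM10; 0% = yeast with DMSO and 100% = medium wells lacking yeast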
tim23-1 conf – tim23-1 mutant yeast growth inhibitors, confirmation, luminescence, single concentration. S. cerevisiae tim23-1 growth, BacTiter-Glo luminescence, 24 h. hit rate 83% among 4,400. inhibition, % at 20 µM. AID 463218, 2010. shares compounds with tim23-1 inh;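 active = inhibition above about 39% in either of two replicate wells at 20 µM, limit read from the data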;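 also: temperature-sensitive tim23-1 mutant grown at 25 °C; 0% = DMSO wells with yeast and 100% = medium wells without yeast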
Active calls of the source: *; nt = not tested or not shown; ! = not confirmed by another sample. Rule as the data show it, unless noted: active = inhibition above about 50%; inactive = the rest.

SMILES	Yeast superoxide	TIM10 inh	tim23-1 inh	tim10-1 inh	NLRP3 yeast inh	Superoxide pick	DHE fluor count	NALP3 yeast conf	Casp1 ASC ctr	NALP3 retest	tim23-1 conf	others
Cc1cc(C)n(-c2nnc(NC34CC5CC(CC(C5)C3)C4)nn2)n1	64*	29	47	57*	2	87	98	nt	nt	nt	nt	tim10-1 conf=42*
CN1CCN(S(=O)(=O)c2ccc(NN)nc2)CC1	84	5	3	0	8	nt	nt	nt	nt	nt	nt
O=C(NCC1OCCc2ccccc21)c1cc(COc2ccc(F)cc2Cl)on1 (stereo unspecified)	97	4	8	25	11	nt	nt	nt	nt	nt	nt
CNC(=S)N1N=C(c2cccs2)CC1c1ccc(F)cc1 (stereo unspecified)	65*	13	35	43*	-11	107	95	nt	nt	nt	nt	tim10-1 conf=18
CC(C)(C)n1nc(-c2ccc(F)cc2)c2c(N)ncnc21	32*	69*	73*	38	93*	72	93	93*	96*	92*	61*	TIM10 conf=51*
N=c1oc2cc(O)ccc2cc1C(=O)Nc1ccc(Cl)cc1	50*	25	43	44*	-23	96	65	nt	nt	nt	nt	tim10-1 conf=24
C#CCSc1nnc(-c2ccc([N+](=O)[O-])cc2)o1	54*	-7	12	10	1	73	93	nt	nt	nt	nt
Cc1ccc(S(=O)(=O)CCC(=O)OC(C)C(=O)NC2CCCCC2C)cc1 (stereo unspecified)	109	15	16	27	0	nt	nt	nt	nt	nt	nt
Cc1ccc(N(CC(=O)NC2CCCCC2)C(=O)CNC(=O)c2ccco2)cc1C	101	1	9	2	6	nt	nt	nt	nt	nt	nt
Cn1c(=O)c(C(=O)NNC(=O)c2ccccc2F)c(O)c2ccccc21	64*	11	37	-42	64*	91	89	82*	45	54*	nt
CCn1c2ccccc2c2cc(/C(C)=N/O)ccc21	101	42*	75*	61*	14	104	122	nt	nt	nt	84*	tim10-1 conf=56*;TIM10 conf=45*
O=C(NCCC1=CCCCC1)c1c(O)nc2ccccn2c1=O	64*	31	56*	51*	63*	85	94	76*	52*	55*	56*	tim10-1 conf=-6
COc1ccc(S(=O)(=O)Nc2cc(Cl)ccc2OC)cc1	89	nt	nt	nt	nt	109	108	nt	nt	nt	nt
CCCCOc1ccc(-c2cc(C(=O)NNC(=S)NCC)c3ccccc3n2)cc1	62*	47*	67*	72*	10	123	106	nt	nt	nt	74*	tim10-1 conf=70*;TIM10 conf=46*
CC(C)(C)n1nc(-c2ccc(Cl)cc2)c2c(N)ncnc21	50*	50*	63*	23	88*	56*	92	94*	95*	90*	62*	TIM10 conf=47*
COc1ccc(C(=O)OCc2ccccc2F)cc1S(=O)(=O)N1CCCC1	113	6	38	9	-2	nt	nt	nt	nt	nt	nt
O=C(c1cccnc1)N1CCN(c2ccccc2Cl)CC1	97	12	18	-4	15	117	91	nt	nt	nt	nt
O=C(COc1ccccc1)NCC(c1ccco1)N1CCN(c2ccccc2)CC1 (stereo unspecified)	101	18	33	36	-21	nt	nt	nt	nt	nt	nt
Cc1c2ccccc2c(C)c2c1ccc1ccccc12	93	84*	77*	50*	65*	nt	nt	62*	nt	nt	80*	tim10-1 conf=47*;TIM10 conf=88*
NS(=O)(=O)c1ccc(NNC(=O)c2ccccc2C(=O)O)cc1	79	12	0	2	11	nt	nt	nt	nt	nt	nt
O=C(c1ccccc1Br)N1CCN(c2ccccc2)CC1	98	1	27	86*	3	107	95	nt	nt	nt	nt	tim10-1 conf=15
Cc1nc2ccccc2c(=O)n1/N=C/c1cc(Br)ccc1O	64*	-1	69*	35	18	106	104	nt	nt	nt	76*
CCCCN(C)S(=O)(=O)c1ccc(C(=O)Nc2nnc(C3=COCCO3)o2)cc1	118	2	18	15	-8	99	110	nt	nt	nt	nt
O=C(Nc1cc(Cl)ccc1O)c1cc(-c2ccco2)on1	99	5	6	-33	50*	nt	nt	66*	39	39	nt
N#C/C(=C\c1cn[nH]c1-c1ccc(Cl)cc1)C(=O)NC1CC1	120	18	25	33	4	nt	nt	nt	nt	nt	nt
SMILES	Yeast superoxide	TIM10 inh	tim23-1 inh	tim10-1 inh	NLRP3 yeast inh	Superoxide pick	DHE fluor count	NALP3 yeast conf	Casp1 ASC ctr	NALP3 retest	tim23-1 conf	others
COc1ccc(-c2nc3ccccc3c(=O)n2O)cc1	61*	31	58*	40	48	92	86	nt	nt	nt	52*
O=C(C1CCC(=O)N(C2CC2)C1)N1CCC(Oc2ccccc2F)CC1 (stereo unspecified)	99	7	14	-13	10	nt	nt	nt	nt	nt	nt
O=c1cc(O)c2c(=O)n(C3CCCCC3)c3ccccc3c2o1	98	-11	14	20	24	90	91	nt	nt	nt	nt
O=C(NC1CCCC1)c1ccc2c(c1)N(Cc1ccccc1)CCS2	92	15	10	-5	12	nt	nt	nt	nt	nt	nt
COc1ccc2c(c1)c1nnc(SC)nc1n2C	44*	81*	43	63*	40	67	87	nt	nt	nt	nt	tim10-1 conf=66*;TIM10 conf=81*
Cc1[nH]c2ccccc2c1N=Nc1ccccc1F	65*	50*	72*	-18	22	91	98	nt	nt	nt	-51	TIM10 conf=55*
CSc1ncc(Cl)c(C(=O)Nc2c(C)cccc2C)n1	106	5	13	20	15	108	105	nt	nt	nt	nt
CC(C)(C)c1ccc(/C=C/C(=O)c2ccc(NC3=NCCCS3)cc2)cc1	46*	26	35	43*	8	113	122	nt	nt	nt	nt	tim10-1 conf=35*
